This is part of a sample that, as a whole, favours compounds with a hit. Of some 83,000 tested, about 20% had one in any assay.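 The endpoint reported here, percent growth, reads 100 for growth as untreated, 0 for no net growth and -100 for all cells dead.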 Active and inactive are the calls of the source. The calls were made as follows: active = growth percent below 10; inactive = the rest.
system: SN12C renal; assay: NCI-60 one-dose screen, 48 h (100 = growth as untreated, 0 = no growth, -100 = all killed); conditions: 10 µM unless noted

| Structure (SMILES) | growth |
| --- | --- |
| COc1ccc(C(O)c2cc3c(N)c(C(=O)Nc4cccc(Br)c4)sc3nc2C)cc1 (stereo not given) | 12.1% (inactive) |
| CC/C(=C(/c1ccc(Cl)cc1)c1ccc(OCCN2CCCCC2)cc1)c1ccc(OC)cc1 | 74.8% (inactive) |
| CCOC(=O)c1c2c(n3cccc(F)c13)C(=O)c1ncccc1C2=O | 25.6% (inactive) |
| CC(=O)O[C@@H]1C[C@]2(C(C)C)O[C@@]1(C)[C@@H]1CCC(C)=C1[C@@H]2OC(=O)/C=C/c1ccccc1 | 48.4% (inactive) |
| O=C(O)c1ccc(-n2cc(/C=N/Nc3ccccc3)c(-c3ccc(F)cc3F)n2)cc1 | 73.1% (inactive) |
| O=C(NCc1ccc(Cl)cc1Cl)C1CCC(=O)N1c1cccs1 (stereo not given) | 97.9% (inactive) |
| CCSc1oc(-c2ccccc2)nc1[P+](c1ccccc1)(c1ccccc1)c1ccccc1 | 3.37% (active) |
| O=C1C(=O)N(Cc2ccc(-c3ccccc3)cc2)c2ccc(OC(F)(F)F)cc21 | 21.2% (inactive) |
| Cc1nc2sc(C(=O)Nc3ccc(Br)cc3)c(N)c2cc1C(O)c1ccccc1 (stereo not given) | 68% (inactive) |
| O=C(Cn1cc(CSc2nc3ccccc3o2)nn1)Nc1ccc(F)cc1F | 96.4% (inactive) |
| COC(=O)c1nc(-c2ccc(C)cc2)oc1S(=O)(=O)c1cccc(OC)c1 | 85% (inactive) |
| COc1ccc(C/C(C)=C(/c2ccc(OCCN(C)C)cc2)c2ccc(OC(=O)NCc3ccccc3)cc2)cc1 | 74.2% (inactive) |
| COc1ccc(/C=C(\C#N)n2nnc3cc(F)c(F)cc32)cc1 | 58.9% (inactive) |
| COC(=O)c1c2c(c(C)[n+]([O-])c1C)C(=O)C(NCc1cccc(OC)c1)=CC2=O | 2.9% (active) |
| COc1ccc(-c2nc3cc(C(=O)NCc4ccccc4)ccc3n2C2CCCCC2)cc1 | 94.6% (inactive) |
| CCN(CC)CCn1c2ccc(OC)cc2c2sc3cc(OC)ccc3c(=O)c21 | 24.6% (inactive) |
| COc1ccc(C(=O)N2c3ccccc3Sc3ccccc32)c(OC)c1 | 51.6% (inactive) |
| CCN1CCN(C(=O)[C@]23CCC(C)(C)C[C@@H]2C2=CC[C@@H]4[C@@]5(C)CCC(=O)C(C)(C)[C@@H]5CC[C@@]4(C)[C@]2(C)CC3)CC1 | 51.8% (inactive) |
| Clc1ccc2c(NC3CCC(N4CCOCC4)CC3)ccnc2c1 (stereo not given) | 90.5% (inactive) |
| CCCOC(=O)Nc1nc2ccc(SCC(C)C)cc2s1 | 44.4% (inactive) |

| Structure (SMILES) | growth |
| --- | --- |
| COc1ccc(Nc2ncc(Br)c(NCCCNC(=O)c3cccs3)n2)cc1 | 21.5% (inactive) |
| N#Cc1c(-c2ccccc2)cc(-c2ccc(Nc3nc(Nc4ccc(Cl)cc4)nc(Nc4ccc(Cl)cc4)n3)cc2)nc1N | 50.2% (inactive) |
| COC(=O)c1c(C)c2n(c1C)C(=O)C(c1ccccc1)=C2 | 78.7% (inactive) |
| COc1ccc(Nc2ncc(Br)c(NCCCNC(=O)C3CCCC3)n2)cc1 | 22% (inactive) |
| C=CCn1c(C)nc2ccc(Nc3nc(Nc4ccc5nc(C)n(CC=C)c5c4)c4ccccc4n3)cc21 | -74.9% (active) |
| O=C(O)c1cn(C2CC2)c2cc(N3CCN(Cc4ccc5ccccc5c4O)CC3)c(F)cc2c1=O | 32.5% (inactive) |
| N#C/C(=C\c1c(-c2ccccc2)[nH]c2ccccc12)C(N)=O | 94.2% (inactive) |
| COc1ccc(C2CC(c3ccc(Nc4nc(Nc5ccccc5)nc(Nc5ccccc5)n4)cc3)=NN2C(C)=O)cc1 (stereo not given) | 95.7% (inactive) |
| COc1cc2c(c(OC)c1OC)CCC(c1cccc(C(=O)Nc3cccc(Cl)c3)c1)O2 (stereo not given) | 50% (inactive) |
| COc1cc(OCc2cccc(Br)c2C)cc(OC)c1C=O | 77.5% (inactive) |
| COC1=CC(c2ccc[nH]2)=N/C1=C\c1[nH]c(C)c(C(=O)OC(C)C)c1C | -2.47% (active) |
| CCCc1c(OC(=O)c2ccccc2)nc2[nH]c(=O)sc2c1C | 92% (inactive) |
| CN(C)c1ccc(-c2c(C#N)c(N)nn2C(=O)c2ccc(NC(=O)c3ccccn3)cc2)cc1 | 101% (inactive) |
| CC1CCN(CCOc2ccc(CNc3ccc4nc(CCC5CCCCC5)[nH]c4c3)cc2)CC1 | 57.9% (inactive) |
| COc1cc2c(cc1OCCCN1CCN(CCCOc3cc4c(cc3OC)C(=O)N3CCC[C@H]3C=N4)CC1)C=CC(C)(C)O2 | -65.7% (active) |
| Oc1c(I)cc(I)cc1CNCCN(Cc1ccccn1)Cc1ccccn1 | 16% (inactive) |
| O=CN1N=C(c2cccc(Nc3ccnc4cc(Cl)ccc34)c2)CC1c1ccccc1 (stereo not given) | 30.9% (inactive) |
| COc1cc2c(cc1OC)C(C)N(S(N)(=O)=O)CC2 (stereo not given) | 88.7% (inactive) |
| CCCC/C(CC)=N\NS(=O)(=O)c1ccc([N+](=O)[O-])cc1 | 102% (inactive) |
| O=[N+]([O-])c1ccc(O)cc1Br | 98% (inactive) |

— PubChem BioAssay (NCI)
